From PubChem BioAssay AID504336 (NMMLSC, 2011)
A number with no mark means an inactive call. Activity calls are given as the source filed them.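 How the source made its calls: active means compounds whose GFP signal falls below 65% of the DMSO control level; inconclusive means fewer than 70 yeast cells counted in the well; inactive means the rest.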

Test: TOR branch reporter RPL19A-GFP response – cell-based, S. cerevisiae, third cherry pick, flow cytometry, confirmation (AID 504336);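 further: median GFP fluorescence of all gated yeast cells by flow cytometry; ratio of well median fluorescence to plate mean of DMSO wells with DMSO = 100%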
Settings: S. cerevisiae RPL19A-GFP strain, 3 h, at 10 µM, active compounds read low

| SMILES | GFP response relative to DMSO |
| --- | --- |
| CC(=O)Nn1cnc2c(c1=O)C1(CCCC1)Cc1ccccc1-2 | 99.3% |
| C/C(=N\NC(=O)c1ccccc1)c1ccccc1F | 98.3% |
| Nc1ncnc(Nc2cc(Cl)cc(Cl)c2)c1[N+](=O)[O-] | 102% |
| CSc1nc(Nc2ccc(Cl)cc2)c(C#N)c(=O)[nH]1 | 98.3% |
| CN(C)CCCNc1cc(O)c2ncccc2c1 | 103% |
| Cc1ccc(NN2C(=O)C=C(c3ccccc3)C2=O)cc1 | 61.2% (active) |
| Oc1c(Cl)cc(Cl)c2cccnc12 | 81.6% |
| OCCN1CCN(c2ncnc3ccc(Br)cc23)CC1 | 102% |
| O=C(N/N=C/c1ccccc1)c1cccc2ccccc12 | 98.3% |
| COc1ccccc1-c1cc(C(F)(F)F)nc(S(=O)(=O)CCCC(=O)O)n1 | 102% |
| COc1ccccc1Nc1nc(NCC(C)C)nc(N)c1[N+](=O)[O-] | 102% |
| CC1=CN2C(=N)/C(=C/c3ccc([N+](=O)[O-])o3)C(=O)N=C2S1 | 240% |
| O=C(O)c1ccc2cccc(O)c2n1 | 102% |
| CC(=O)Nn1cnc2c(c1=O)C1(CCCCC1)Cc1ccccc1-2 | 99.1% |
| CCCC(=O)Nn1cnc2c(c1=O)C1(CCCCC1)Cc1ccccc1-2 | 103% |
| COc1ccc(OC)c2c(=O)cc(C(=O)O)[nH]c12 | 92.3% |
| C/C(=N\NC(=O)c1cccc2ccccc12)c1cccnc1 | 98.3% |
| Cn1c(NCCO)nc2c(c1=O)C1(CCCCC1)Cc1ccccc1-2 | 103% |
| Nc1nc(NCCOCCO)nc(Nc2cccc(F)c2)c1[N+](=O)[O-] | 102% |
| O=C(Nc1ccccc1)ON=C1c2ccccc2-c2ccccc21 | 92.3% |

| SMILES | GFP response relative to DMSO |
| --- | --- |
| Cc1ccc(C)c(Nc2ncnc(N)c2[N+](=O)[O-])c1 | 99.3% |
| COc1ccc(OC)c(N/C(C)=C/C(=O)c2ccccc2)c1 | 103% |
| Cc1ccc2c(C)ccc(O)c2n1 | 103% |
| Cc1ccc(C(=O)Nc2nc(-c3ccccn3)cs2)o1 | 99.3% |
| O=c1cc(C(F)(F)F)[nH]c2c(OC(F)(F)F)cccc12 | 101% |
| COc1ccccc1Nc1nc(NCCC(C)C)nc(N)c1[N+](=O)[O-] | 97.8% |
| CCC(=O)Nn1cnc2c(c1=O)C1(CCCCC1)Cc1ccccc1-2 | 103% |
| C=CCNc1nc(N)c([N+](=O)[O-])c(Nc2cccc(Cl)c2)n1 | 104% |
| COc1cccc(N/C=C/C(=O)c2ccc(Cl)cc2)c1 | 101% |
| Cc1ccc(Nc2nc(N)[nH]c(=O)c2N=O)cc1 | 102% |
| Oc1ccc(F)c2cccnc12 | 101% |
| CSc1ccccc1OCc1cc(C(=O)N2CCN(C)C(c3ccccc3)C2)no1 (centres undefined) | 101% |
| C/C(=C\C(=O)c1ccccc1)Nc1ccc(O)cc1 | 100% |
| Cc1cccc(Nc2cc(=O)[nH]c(=O)[nH]2)c1 | 100% |
| O=C(O)CCS(=O)(=O)c1nc(-c2cccs2)cc(C(F)(F)F)n1 | 97% |
| CCC(C)Nc1nc(N)c([N+](=O)[O-])c(Nc2ccccc2OC)n1 (centres undefined) | 105% |
| NC(=O)c1ccnc2c(O)cccc12 | 98.8% |
| C/C(=C\C(=O)c1ccc(C)cc1)Nc1cccc(O)c1 | 99.3% |
| Cc1cn2c(N)c(C=C3C=C(Cl)C(=O)C(Cl)=C3)c(=O)nc2s1 | 104% |
